# CBX7 AlphaScr = CBX7 inhibition, primary AlphaScreen; O95931; AlphaScreen His6-CBX7 / biotin-H3K27me3 peptide binding; stronger effect = lower value; normalised signal (fraction of DMSO) (concentration not given with the values); actives 1.1% (n = 66,000); in the data active = normalised signal below about 0.5
# Target sequence (O95931 whole entry, looked up): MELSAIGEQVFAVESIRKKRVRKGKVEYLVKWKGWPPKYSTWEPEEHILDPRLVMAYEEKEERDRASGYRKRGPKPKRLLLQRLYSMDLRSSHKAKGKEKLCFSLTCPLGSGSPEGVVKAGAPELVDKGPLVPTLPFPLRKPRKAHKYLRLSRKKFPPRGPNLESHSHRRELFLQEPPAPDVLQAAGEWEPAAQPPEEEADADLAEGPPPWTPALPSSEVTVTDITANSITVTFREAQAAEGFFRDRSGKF
# A number is an active result; – = inactive; ! = not confirmed by another sample. The entries come from a sample that favours hits as a whole.
SMILES,CBX7 AlphaScr
CCn1cnc2cc(NCc3cccc(Br)c3)ccc21,0.45
O=C(NC1CCCC1)c1cc(Nc2ccccc2)nc2ccccc12,–
CCOC(=O)C1CCN(Cc2cn3c(-c4ccc(Br)cc4)nnc3s2)CC1,–
COC(=O)c1c[nH]n2c(NC3CCC(C)CC3)c(-c3ccc(F)cc3)nc12 (stereo unspecified),0.25
CC(C)n1cnc2cc(NCc3ccncc3)ccc21,–
O=C(CC1C(=O)N(c2ccccc2)C(=O)N1Cc1cccs1)Nc1ccc(F)cc1 (stereo unspecified),–
Cc1nc(Nc2ccccc2F)c2c(C)c(C)sc2n1,0.47
Cc1cccc(C(=O)NCCc2nc3ccccc3n2Cc2ccccc2F)c1,–
CCNc1ccc(Br)cc1-c1nc2ccccc2n(CC)c1=O,0.27
CCCn1cnc2cc(NCc3ccccc3Cl)ccc21,–
Cc1cccc(Nc2nc(-c3sc(C)nc3C)cs2)c1,0.45
Cc1nc2sc(C(=O)Nc3cccc(C(F)(F)F)c3)c(N)c2c2c1CCCC2,–
CCOc1cc2c(cc1OCC)C(c1cccc(OC)c1OC)CC(=O)N2 (stereo unspecified),–
Cc1ccc(NCc2nc3ccccc3n2Cc2ccccc2)cc1,–
CCc1ccc2c(c1)c(=O)c(S(=O)(=O)c1ccccc1)cn2CC(=O)Nc1cccc(Cl)c1,–
COc1ccc(-c2cn(-c3ccc(F)cc3)c(SCC(=O)Nc3cc(F)ccc3F)n2)cc1OC,–
CC(C)CC(=O)NC(c1ccccc1)c1ccc2cccnc2c1O (stereo unspecified),0.044
O=C(Nc1ccccc1C(=O)N1CCCCC1)c1cccc(S(=O)(=O)N2CCCCC2)c1,–
CC(C)c1ccc(Nc2c(-c3ccccn3)nc3ccccn23)cc1,0.21
COc1ccc(-c2noc(CCC(=O)NCc3cc(OC)ccc3OC)n2)cc1,–
Cc1noc(C)c1C(=O)Nc1nnc(CC2CCCC2)s1,–
CCc1cc(-c2[nH]ncc2Oc2ccccc2)c(O)cc1OC,–
O=C(Nc1ccc(Br)cc1)c1ccccc1C(=O)c1ncc[nH]1,–
Cc1ccc(NC(=O)c2c(C)nc(Nc3nc4ccccc4o3)nc2C)cc1,–
CCN1CCN(C(c2cccs2)C(C)NC(=O)CC(C)C)CC1 (stereo unspecified),–
SMILES,CBX7 AlphaScr
Cc1ccc(S(=O)(=O)NC(Cc2ccccc2)C(=O)Nc2nc3ccc(C)cc3s2)cc1 (stereo unspecified),–
COc1cc(S(=O)(=O)NCCc2c(C)[nH]c3ccc(Br)cc23)c(C)cc1C,–
Cc1ccc2cc(CCNS(C)(=O)=O)c(=O)[nH]c2c1C,–
Cc1cc2ncn(CC(O)COc3ccc(C(C)C)cc3)c2cc1C (stereo unspecified),–
CC1(C)CC(=O)N(CC(=O)NCCc2ccc(Cl)cc2)c2ccccc2S1,–
Cc1ccc(-c2cc(C(=O)NCCCOC(C)C)c3ccccc3n2)cc1C,–
Cc1ccc(S(=O)(=O)Nc2ccc3c(c2)ncn3C(C)(C)C)cc1,–
Cc1ccc(S(=O)(=O)Nc2ccccc2CNc2ccccn2)cc1,–
CCn1cnc2cc(NCc3ccccc3OC)ccc21,–
Cc1cccc(N2CCN(C(=O)c3cnn(-c4ccccc4)c3-n3cccc3)CC2C)c1 (stereo unspecified),–
CCCC(=O)NC(c1ccc(OC)c(OC)c1)c1cc(Cl)c2cccnc2c1O (stereo unspecified),0.41
O=C(CN1C(=O)COc2ccc(S(=O)(=O)N3CCOCC3)cc21)NCCN1CCCC1,–
Cc1cc(C)c(S(=O)(=O)NCC23C=CC(O2)C2C(=O)N(Cc4ccccc4)C(=O)C23)c(C)c1 (stereo unspecified),–
CCn1cnc2cc(NCc3ccncc3)ccc21,–
COc1cccc(NS(=O)(=O)c2ccc3[nH]c(=O)c(=O)[nH]c3c2)c1,–
COc1ccc(OC)c(S(=O)(=O)NCCc2c(C)[nH]c3ccc(OC)cc23)c1,–
COc1ccc(CN(C(=O)COc2c(C)cc(C)cc2C)C2CCS(=O)(=O)C2)cc1OC (stereo unspecified),–
CCc1ccccc1NC(=O)CSc1nnc(COc2ccccc2Cl)o1,–
COc1ccccc1-n1cnc2cc(NCc3ccc(Cl)cc3)ccc21,–
COc1cc(OC)cc(OCC(O)Cn2cnc3cc(C)c(C)cc32)c1 (stereo unspecified),–
COc1cccc(OCC(O)CN2CCOCC2)c1 (stereo unspecified),–
Clc1ccc(-c2csc(Nc3ccc(Br)cc3)n2)cc1Cl,0.46!
CCCc1cc(=O)[nH]c(SCC(=O)Nc2ccc(C)cc2C)n1,–
O=C(NCc1ccc2c(c1)OCO2)[C@H](Cc1ccccc1)N1Cc2ccccc2C1=O,0.44
c1ccc(Cn2c(NCc3ccc4c(c3)OCO4)nc3ccccc32)cc1,–
SMILES,CBX7 AlphaScr
COc1cccc(NC(=O)CSc2nc(Nc3ccc4c(c3)OCO4)c3ccccc3n2)c1,–
CCCn1cnc2cc(NCc3cccc(Br)c3)ccc21,0.33
O=C(c1ccc2c(c1)N(Cc1ccccc1Cl)C(=O)c1ccccc1S2)N1CCOCC1,–
Cc1nc(Nc2cccc(C(F)(F)F)c2)c2c3c(sc2n1)CCCC3,–
CCCc1nc(Nc2nc3ccccc3o2)ncc1C(=O)OCC,–
O=C1Nc2cc(C(=O)N3CCN(c4ccccc4)CC3)ccc2Sc2ccccc21,–
COc1ccc(CSc2cccc3cccnc23)cc1[N+](=O)[O-],–
CCn1cnc2cc(NCc3cccc(OC)c3)ccc21,–
O=C(CC1(CC2=NS(=O)(=O)c3ccccc3N2)CCCC1)NC1CCCCCC1,–
O=C(O)C(NS(=O)(=O)c1cccc2cccnc12)c1ccccc1 (stereo unspecified),–
CCc1ccc(OCC(O)CN2CCC(C)CC2)cc1 (stereo unspecified),–
CCn1cnc2cc(NCc3ccc(Cl)cc3Cl)ccc21,–
Cc1nc(C)c(-c2csc(Nc3ccc(C(=O)O)cc3)n2)s1,–
Cc1ccc(N2C(=O)c3ccccc3C2Nc2ccc(Cl)cc2Cl)nc1 (stereo unspecified),–
Cc1ccc(Nc2c(-c3ccc(C)cc3)nc3ccccn23)cc1,–
CCOc1cc2c(cc1OCC)C1C(C(=O)Nc3cc(C)ccn3)c3ccccc3C(=O)N1CC2 (stereo unspecified),0.19
Cc1c(C(=O)Nc2ccc(F)cc2)sc2ncn(CC(=O)N3CC(C)CC(C)C3)c(=O)c12 (stereo unspecified),–
O=C(Nc1ccccc1C(=O)Nc1ccccn1)c1ccccc1,–
Oc1c(C(Nc2ccccc2)c2ccccc2)ccc2cccnc12 (stereo unspecified),0.24
CCc1cccc(C)c1NC(=O)CCCN1C(=O)c2cccnc2C1=O,–
CCC(=C(c1ccc(OC)cc1)c1ccc(OC)cc1)c1cn(CC(O)CN2CCOCC2)c2ccccc12 (stereo unspecified),0.41
COc1ccc(-c2cn(-c3ccc(F)cc3)c(SCC(=O)Nc3cccc(F)c3)n2)cc1OC,0.39
O=C(CCc1ccccc1)Nc1ccc2nc(SCC(=O)N3CCOCC3)sc2c1,–
CCCC1=Nc2cc(C(=O)N3CCc4ccccc4C3)ccc2Sc2ccccc21,–
Cc1ccccc1Nc1c(-c2ccc(N(C)C)cc2)nc2ccccn12,–
CCn1ccnc1C(O)(c1ccccc1)c1ccc(C)cc1 (stereo unspecified),–
